Assay results reported in PubChem BioAssay AID1531 (NMMLSC, 2009).
The campaign covered roughly 290,000 compounds. About 3,300 (1.1%) were called active. The entries come from a sample that favours actives as a whole. Unmarked numbers belong to inactive results. Cut-off read from the data, not from the text of the source: active = binding response below about 67% or above about 130%; inconclusive = no clear call, values can overlap the other calls; inactive = in between.

The molecules below were run against Mitogen-activated protein kinase kinase kinase 2 (Homo sapiens) (UniProt Q9Y2U5) (assay: modulators of MEK5 binding to wildtype MEKK2, primary screen, biochemical, multiplex bead flow cytometry, Alexa488-MEK5 (AID 1531)). Conditions: Alexa488-MEK5 binding to MEKK2 WT, at 10 µM, actives lie on both sides.
For `CCN(CC)CCOc1ccc2c(c1)C(=NNC(=O)c1ccccn1)c1cc(OCCN(CC)CC)ccc1-2`, the binding response (% of control) was 191% (active).
`O=C(c1noc2c1CCCC2)N1CCc2ccccc2C1` showed a binding response (% of control) of 97%.
Molecule `O=C(NCCN1CCOCC1)c1ccc(/C=C2\Sc3ccccc3N(Cc3ccc(F)cc3)C2=O)cc1` has a binding response (% of control) of 128%.
With `CCN(CC)CCN1C(=O)C2C(C(=O)Nc3ccc(Br)cc3)C3C=CC2(O3)C1C(=O)NC1CCCCC1` (stereo unspecified) the binding response (% of control) was 106%.
In the case of `CN1CCN(c2ccc(NC(=O)c3ccccc3)cc2)CC1`, the binding response (% of control) is reported as 111%.
`Cc1ccc(NC(=S)N(CCN2CCCCC2)Cc2ccco2)cc1C` gave a binding response (% of control) of 97%.
In the case of `O=C(Nc1ccc2ccccc2c1)Nc1ccc2snnc2c1`, the binding response (% of control) is reported as 158% (active).
Molecule `COc1cccc(-c2cccc(NC(=O)C3CCN(C4CCC4)CC3)c2)c1` has a binding response (% of control) of 104%.
`COc1ccc(C=Nc2cccc3ncccc23)cc1` gave a binding response (% of control) of 81%.
`COc1ccc(C2CC(c3cccs3)=NN2c2nc(C)c(C(C)=O)s2)cc1OC` (stereo unspecified) was tested, and the binding response (% of control) was 63% [inhibitor] (active).
For `Cc1nc(/N=C(\N)NC(=O)NC2CCCCC2)nc2ccccc12`, the binding response (% of control) was 108%.
Molecule `O=C(NC1CCN(Cc2ccccc2)CC1)c1c(F)cccc1F` has a binding response (% of control) of 113%.
In the case of `CC1=NN(Cc2ccccc2)C(=O)/C1=C/c1ccc(N(C)C)cc1`, the binding response (% of control) is reported as 109%.
Molecule `CC1(C)c2[nH]c3ccccc3c2C[C@H]2C(=O)N(N)CC(=O)N21` has a binding response (% of control) of 110%.
With `Nc1ccc(S(=O)(=O)Nc2nccc(/C=C/c3ccc(Br)s3)n2)cc1` the binding response (% of control) was 93%.
With `COc1ccc(C=C(C#N)C#N)c(CSc2ccccn2)c1` the binding response (% of control) was 103%.
With `COc1ccc(C2CC(c3cccs3)=NN2c2ccccc2)cc1` (stereo unspecified) the binding response (% of control) was 81%.
With `OCCNc1nc(Nc2ccc(Cl)c(Cl)c2)nc2ccccc12` the binding response (% of control) was 150% (active).
In the case of `Cc1ccccc1OCC(O)CN1CCN(c2ccccn2)CC1` (stereo unspecified), the binding response (% of control) is reported as 99%.
`CCC(C)N1CC(=O)N2Cc3[nH]c4ccccc4c3C[C@H]2C1=O` (stereo partly specified) was tested, and the binding response (% of control) was 109%.
With `O=C(NCCCN1CCCC1=O)C(=O)NCC1OCCN1S(=O)(=O)c1ccc(Br)cc1` (stereo unspecified) the binding response (% of control) was 103%.
For `CCCCCCCCCCOC(=O)Cn1c(COc2ccc(C)cc2)[n+](C)c2ccccc21`, the binding response (% of control) was 319% (active).
`COc1ccccc1C1=CC(=O)CCC1` gave a binding response (% of control) of 98%.
Molecule `COC(=O)c1cc(NC(=O)c2ccco2)ccc1N1CCOCC1` has a binding response (% of control) of 99%.
For `Cc1cccc(C)c1NC(=O)C1(C)c2cccc[n+]2CC(=O)N1Cc1cccs1` (stereo unspecified), the binding response (% of control) was -5% (active).
In the case of `CC1CCCC(C)N1C(=O)CSc1nnnn1C1CCCC1` (stereo unspecified), the binding response (% of control) is reported as 100%.
`COc1ccc(N=C2SC(C(=O)Nc3ccc(F)cc3)CC(=O)N2C)cc1` (stereo unspecified) showed a binding response (% of control) of 97%.
`CN(C)CCN(C(=O)C1=COCCO1)c1nc2ccc(Cl)cc2s1` showed a binding response (% of control) of 111%.
In the case of `CCOC(=O)Cc1csc(NC(=O)CSc2nc(C)cc(=O)[nH]2)n1`, the binding response (% of control) is reported as 61% [inhibitor] (active).
`COc1ccc(CNC(=O)c2ccc(Br)s2)cc1OC` gave a binding response (% of control) of 96%.
With `COC(=O)C(C)NC(=O)COc1ccc2ccccc2c1` (stereo unspecified) the binding response (% of control) was 95%.
Molecule `O=C(O)C(c1ccccc1)N1C(=O)/C(=C\c2ccc(-c3cccc(Cl)c3)o2)SC1=S` (stereo unspecified) has a binding response (% of control) of 85%.
Molecule `O=C(NCC1CC1)c1onc(CSc2ccccc2)c1C(=O)NCC1CC1` has a binding response (% of control) of 95%.
Molecule `Cc1snc(SCc2c(F)cccc2Cl)c1C#N` has a binding response (% of control) of 108%.
`Cc1ccc(C(C)C)cc1OCC(=O)Nc1ccccc1N1CCCC1` gave a binding response (% of control) of 100%.
For `O=C(COC(=O)c1ccc(N2CCCC2=O)cc1)c1ccc(OC(F)F)cc1`, the binding response (% of control) was 0% [inhibitor] (active).
`S=C(NCc1ccc(Cl)cc1)NC1CCCCC1` was tested, and the binding response (% of control) was 106%.
With `CC(=O)Oc1ccc(-c2nc3c(C)cccc3c(=O)o2)cc1` the binding response (% of control) was 106%.
`Cc1ccc(CNC(=O)c2ccc3c(c2)S(=O)(=O)c2ccccc2C3=O)cc1` showed a binding response (% of control) of 111%.
With `CCN1CCN(CCNC(=O)c2ccc3c(c2)NC(=O)/C(=C\c2ccc(OC)c(OC)c2)S3)CC1` the binding response (% of control) was 131%.
`CCOc1ccc(NC(=O)Nc2ccc(N(C)C(C)=O)cc2)cc1` was tested, and the binding response (% of control) was 97%.
Molecule `C[C@H]1CC[C@]2(O[C@@H](CCO)C[C@@H](O)[C@@H]2O)O1` has a binding response (% of control) of 97%.
Molecule `O=C(O)CC/C(=C\c1cc2c(cc1Br)OCO2)c1nc2ccccc2s1` has a binding response (% of control) of 95%.
In the case of `CCOC(=O)/C(C#N)=C/c1ccc(OCC(=O)Nc2ccccc2)c(OC)c1`, the binding response (% of control) is reported as 37% [inhibitor] (active).
For `O=C(CN1CCOc2ccccc21)N1CCC(Cc2ccccc2)CC1`, the binding response (% of control) was 107%.
`COc1cc(CC(=O)N2CCC(n3nccc3NC(=O)C3CC3)CC2)cc(OC)c1OC` showed a binding response (% of control) of 103%.
`CC(C(=O)N1CCN(c2ccccc2F)CC1)c1ccc([N+](=O)[O-])cc1` (stereo unspecified) gave a binding response (% of control) of 111%.
`O=C(NCc1nnc(SCC(=O)N2CCCCCC2)o1)c1ccc(F)cc1` showed a binding response (% of control) of 102%.
For `Cc1cc([N+](=O)[O-])ccc1NC(=O)c1ccc(NC(=O)C(C)C)cc1`, the binding response (% of control) was 101%.
With `COc1cc2c(cc1OC)C(c1ccncc1)CC(=O)N2` (stereo unspecified) the binding response (% of control) was 117%.
With `C#CCOCCOCCOCCNc1nc(N2CCN(C(=O)C(Cc3ccc(O)cc3)n3cc(C(N)CC(C)C)nn3)CC2)nc(N2CCN(C(=O)C(Cc3ccc(O)cc3)n3cc(C(N)C(C)CC)nn3)CC2)n1` (stereo unspecified) the binding response (% of control) was 147% (active).
With `O=C(NCc1ccccc1Cl)c1csc2c1CCCCC2` the binding response (% of control) was 93%.
`COC(=O)c1c(C)cc(O)c(C)c1O` was tested, and the binding response (% of control) was 104%.
In the case of `Cc1cc(C)cc(N(CC(=O)N2CC=C(c3ccccc3)CC2)S(=O)(=O)c2c(C)noc2C)c1`, the binding response (% of control) is reported as 112%.
`Cc1ccc(Sc2cc(C(=O)c3ccccc3C(=O)O)ccc2[N+](=O)[O-])cc1` was tested, and the binding response (% of control) was 95%.
`N=c1c2c(-c3ccccc3)c(-c3ccccc3)oc2ncn1Cc1ccco1` gave a binding response (% of control) of 92%.
With `COc1cc(OC)c2ccc(=O)oc2c1C(CCN1CCN(c2ccccc2)CC1)c1ccc2c(c1)OCO2` (stereo unspecified) the binding response (% of control) was 110%.
With `COc1ccc(C2=NN(C(=O)c3ccccc3C(=O)O)C(c3ccccc3O)C2)cc1` (stereo unspecified) the binding response (% of control) was 100%.
In the case of `CN1CCN(c2ccccc2NC(=O)COc2ccc(C3CCCCC3)cc2)CC1`, the binding response (% of control) is reported as 145% (active).
With `COc1cccc(CC2(CO)CCN(Cc3cnc(-c4cccc(C)c4)nc3)CC2)c1` the binding response (% of control) was 98%.
For `CN(C)CCCN(C(=O)COc1ccccc1)c1nc2c(Cl)cccc2s1`, the binding response (% of control) was 338% (active).
